Source: PMC5540273 (PLoS ONE, 2017)

tested on: ROCK1; conditions: concentration: 1 μM, replicates: in singlicate; n = 1
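Note: KINOMEscan kinase panel screen.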

Structure (SMILES) | %Inh [%]
COC(=O)Nc1nc2cc(Oc3ccc(NC(=O)Nc4cc(C(F)(F)F)ccc4F)cn3)ccc2[nH]1.Cl.Cl [GW681170] | 51
Fc1ccc(-c2ncn(C3CCNCC3)c2-c2ccnc(Oc3ccc(-c4ccccc4)cc3)n2)cc1 [SB-245391] | 0
Cc1ccc(C)c(NC(=O)NC2CCN(c3ccnc(Nc4ccc(F)cc4)n3)C2)c1 (centres unmarked) [GSK1379720] | 0
CSc1cccc2c(-c3ccncn3)c(-c3ccc(F)cc3)nn12 [GW514786] | 13
Oc1cc(Nc2ccnc3cc(I)ccc23)ccc1F [GW552771] | 30
Cc1ccc(S(=O)(=O)Nc2ccc(Nc3nccc(Nc4cccc5[nH]ncc45)n3)cc2)cc1 [GSK581271] | 0
COc1cccc(-c2ccc3c(NC(=O)C4CC4)n[nH]c3n2)c1 [SB-710903] | 38
O=C(Nc1cccc(-c2nn3ccccc3c2-c2ccnc(Nc3cccc(C(F)(F)F)c3)n2)c1)c1c(F)cccc1F [GSK292658] | 0
Cl.Cl.NCC(NCc1ccc(-c2ccnc3[nH]ccc23)s1)c1ccccc1 (centres unmarked) [GSK1321565] | 100
CCn1c(-c2nonc2N)nc2c(C#CC(C)(C)O)nc(OC[C@H](N)c3ccccc3)cc21 [GSK943949] | 59
COCCOCCOc1cc2ncc3c4ccc(C#N)cc4[nH]c3c2cc1OC | 96.9
Clc1ccc(-c2nn3ncccc3c2-c2ccnc(Nc3ccc4c(c3)OCCO4)n2)cc1 [GW829116] | 37
COc1cccc(NC(=O)NC2CCN(c3ccnc(Nc4cc(OC)c(OC)c(OC)c4)n3)C2)c1 (centres unmarked) [GSK1379763] | 4
COc1cccc(C(=O)Nc2cccc(Oc3ccc4nc(NC(=O)C5CC5)cn4n3)c2)c1 | 0
CN(C)Cc1ccc(-c2ccc3c(Nc4ccc(Oc5ccccn5)cc4)ccnc3c2)o1 [GW567148] | 6
Nc1ncc(-c2cccnc2)c2scc(-c3ccc4c(c3)CCN4C(=O)Cc3ccccc3)c12 [GSK683281] | 0

Structure (SMILES) | %Inh [%]
COc1ccc(Nc2nccc(NCCNC(=O)c3cc4ccccc4s3)n2)cc1 [GSK1379896] | 13
O=C(Nc1n[nH]c2nc(-c3ccc(O)cc3)ccc12)C1CC1 [SB-710363] | 0
O=C(Nc1cccc(-c2nn3ccccc3c2-c2ccnc(Nc3cccc(F)c3)n2)c1)c1c(F)ccc(F)c1Cl [GSK357952] | 3
CN1CCN(Cc2cccc(-c3ccc4c(Nc5ccc(Oc6ccccc6)cc5)ccnc4c3)c2)CC1 [GW578342] | 25
COc1cc(Nc2nccc(N3CCC(NC(=O)Nc4cccc(C(C)=O)c4)C3)n2)cc(OC)c1OC (centres unmarked) [GSK1379753] | 25
c1ccc(Oc2ccc(Nc3ccnc4cc(-c5ccc(CNCCN6CCOCC6)o5)ccc34)cc2)nc1 [GW567145] | 4
CC(C)c1nc(-c2cccc(NS(=O)(=O)c3c(F)cccc3F)c2F)c(-c2ccnc(Nc3ccc(N4CCOCC4)nc3)n2)s1 [GSK2008607] | 0
C[C@@H](Oc1cc(-n2cnc3cc(-c4ccnc(NCCS(C)(=O)=O)c4)ccc32)sc1C(N)=O)c1ccccc1Cl [GSK907232] | 0
Cn1cc(-c2[nH]c3cc(NC(=O)[C@H](N)C4CCCCC4)cc4c3c2C=NNC4=O)cn1 | 85
CCS(=O)(=O)c1ccc(OC)c(Nc2nccc(-c3c(-c4cccc(NC(=O)c5c(F)cccc5F)c4)nn4ncccc34)n2)c1 [GSK326180] | 2
Cl.NC(=O)c1cccc(Nc2nccc(Nc3ccc(Oc4c(Cl)cccc4Cl)c(Cl)c3)n2)c1 [GW659009] | 0
Nc1ncc(-c2ccc3nccc(-c4ccncc4)c3c2)cc1S(=O)(=O)N1CCOCC1 [GSK1627798] | 0
Cn1cc(-c2ccc3c(c2)CCN3C(=O)Cc2cccc(Cl)c2)c2c(N)ncnc21 [GSK2606590] | 0
CC(C)(C)c1ccc2nccc(Nc3cccc(O)c3)c2c1 [GW856795] | 55
CC(=O)Nc1nc2cnc(Nc3cc(NC(=O)c4cccc(C5(C#N)CC5)c4Cl)ccc3C)nc2s1 | 5
COc1cc(Nc2nccc(N3CCC(NC(=O)c4cc5ccccc5s4)C3)n2)cc(OC)c1OC (centres unmarked) [GSK1379760] | 0
